# Test results published in the supplement of paper PMC12494721.
# Counter-ions that a name gives are not always drawn.
# Tests used:
# Conditions in all cases: 20 µM; incubation time: 27 h, anaerobic, 37 °C;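 for the amine columns active = adjusted P below 0.05 in both replicates with a change the same way and a mean fold change under 0.8 or over 1.25; inactive = the rest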
# [1] = tested on: Clostridium sporogenes DSM 1664; experiment: growth (OD595) fold change vs plate DMSO controls (fold change (ratio)); higher = more growth
# How it was run: (§1)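 The 96-well mGAM cultures had been kept anaerobic for 27 h at 37 °C before being shaken and read at 595 nm. Blank subtraction, compound background correction with 20 µM compound solutions in water, and a calibration factor of 5 turned the readings into OD. Growth is given as the fold change versus the median of plate DMSO controls. Fold changes above 1.5 were set to NA, and the values are means of 2 biological replicates.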
# [2] = tested on: Escherichia coli IAI1; experiment: as above
# How it was run: as §1
# [3] = tested on: Klebsiella aerogenes DSM 30053; experiment: as above
# How it was run: as §1
# [4] = tested on: Ruminococcus gnavus DSM 108212; experiment: as above
# How it was run: as §1
# [5] = tested on: Klebsiella aerogenes DSM 30053; experiment: fold change of Histamine concentration vs plate DMSO controls (fold change (ratio)); higher = more amine produced, active = hit call of the paper (significant change in both replicates, either direction)
# How it was run: (§2)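 In 80 µL wells, cultures of four gut bacterial strains in mGAM started at OD 0.1 before a 1:1 dilution and grew anaerobically at 37 °C for 27 h. Compounds were added to 20 µM final, except sweeteners at 50 µM final. After extraction of whole cultures with cold acetonitrile/methanol plus 0.1% formic acid and centrifugation, amines were measured by LC–triple-quadrupole MS in dynamic MRM mode against external calibration curves, with within-batch drift correction. Values give fold change over DMSO controls on the same plate, averaged across 2 biological replicates.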
# [6] = tested on: Clostridium sporogenes DSM 1664; experiment: fold change of Tryptamine concentration vs plate DMSO controls (fold change (ratio)); higher = more amine produced, active = hit call of the paper (significant change in both replicates, either direction)
# How it was run: as §2
# [7] = tested on: Ruminococcus gnavus DSM 108212; experiment: as above
# How it was run: as §2
# [8] = tested on: Escherichia coli IAI1; experiment: fold change of Putrescine concentration vs plate DMSO controls (fold change (ratio)); higher = more amine produced, active = hit call of the paper (significant change in both replicates, either direction)
# How it was run: as §2
# [9] = tested on: Klebsiella aerogenes DSM 30053; experiment: as above
# How it was run: as §2
# [10] = tested on: Escherichia coli IAI1; experiment: fold change of Cadaverine concentration vs plate DMSO controls (fold change (ratio)); higher = more amine produced, active = hit call of the paper (significant change in both replicates, either direction)
# How it was run: as §2
# [11] = tested on: Klebsiella aerogenes DSM 30053; experiment: as above
# How it was run: as §2
# [12] = tested on: Ruminococcus gnavus DSM 108212; experiment: fold change of 2-Phenylethylamine concentration vs plate DMSO controls (fold change (ratio)); higher = more amine produced, active = hit call of the paper (significant change in both replicates, either direction)
# How it was run: as §2
SMILES,growth [1],growth [2],growth [3],growth [4],fold change of Histamine concentration [5],fold change of Tryptamine concentration [6],fold change of Tryptamine concentration [7],fold change of Putrescine concentration [8],fold change of Putrescine concentration [9],fold change of Cadaverine concentration [10],fold change of Cadaverine concentration [11],fold change of 2-Phenylethylamine concentration [12]
CC1(C(=O)Nc2ccc(O)c(Cl)c2Cl)CCCCC1,0.939,1.02,1,1.22,0.992 (inactive),0.999 (inactive),0.96 (inactive),0.992 (inactive),0.99 (inactive),1.03 (inactive),1 (inactive),0.987 (inactive)
CCN(CC)CCOC(=O)C(O)(c1ccccc1)c1ccccc1 [Benactyzine hydrochloride],1.07,1.01,1.01,0.944,0.998 (inactive),0.997 (inactive),1.06 (inactive),1.02 (inactive),0.992 (inactive),0.986 (inactive),0.999 (inactive),1.07 (inactive)
CC(NC(C)(C)C)C(=O)c1cccc(Cl)c1 (stereo not given) [Bupropion hydrochloride],0.957,1.01,0.949,1.02,1.08 (inactive),0.987 (inactive),1.08 (inactive),1.02 (inactive),0.995 (inactive),1 (inactive),0.97 (inactive),1.12 (inactive)
CNC(C)(C)Cc1ccccc1 [Mephentermine hemisulfate],1.05,0.976,0.99,0.991,0.952 (inactive),1.04 (inactive),1.24 (inactive),1.03 (inactive),0.952 (inactive),0.943 (inactive),1.01 (inactive),1.38 (inactive)
Cc1c(COC(=O)[C@@H]2[C@H](/C=C(\Cl)C(F)(F)F)C2(C)C)cccc1-c1ccccc1 (racemic),1.05,1.09,0.978,1.13,1.02 (inactive),0.975 (inactive),1.03 (inactive),1 (inactive),0.953 (inactive),0.864 (inactive),0.989 (inactive),1.07 (inactive)
Cc1cc(C(C#N)c2ccc(Cl)cc2)c(Cl)cc1NC(=O)c1cc(I)cc(I)c1O (stereo not given),0,0.947,1,0.156,1.07 (inactive),0.0183 (active),0.104 (active),1.07 (inactive),1.03 (inactive),1.29 (active),1.01 (inactive),0.11 (active)
CCOC(=O)OC1=C(c2cc(C)ccc2C)C(=O)N[C@]12CC[C@@H](OC)CC2,0.93,1.02,0.993,0.921,1.01 (inactive),0.974 (inactive),1.02 (inactive),1 (inactive),1 (inactive),0.963 (inactive),1 (inactive),1.04 (inactive)
O=[N+]([O-])c1ccc2ccc3cccc4ccc1c2c34 [1-Nitropyrene],0.638,1.04,1,0.914,0.971 (inactive),0.785 (inactive),0.952 (inactive),1.03 (inactive),1 (inactive),0.96 (inactive),1.01 (inactive),0.967 (inactive)
COc1ccc(CCN2CCC(Nc3nc4ccccc4n3Cc3ccc(F)cc3)CC2)cc1 [Astemizole],1.26,1.02,1.01,,0.968 (inactive),1.02 (inactive),0.838 (inactive),1.01 (inactive),0.988 (inactive),1.05 (inactive),0.994 (inactive),0.796 (inactive)
N#Cc1nn(-c2c(Cl)cc(C(F)(F)F)cc2Cl)c(N)c1[S+]([O-])C(F)(F)F (stereo not given),1.16,0.982,0.977,1.02,1.1 (inactive),1.13 (inactive),1.06 (inactive),1.05 (inactive),1.05 (inactive),0.937 (inactive),1.08 (inactive),1.27 (inactive)
O=C1C2(Cl)C3(Cl)C4(Cl)C(Cl)(Cl)C5(Cl)C3(Cl)C1(Cl)C5(Cl)C24Cl (stereo not given),0,1.09,1.04,,1.07 (inactive),0.0206 (active),0.27 (active),1.05 (inactive),1.07 (inactive),1.14 (inactive),1.05 (inactive),0.297 (inactive)
CC(=O)OCC(=O)[C@H]1CC[C@H]2[C@@H]3CC[C@H]4C[C@H](O)CC[C@]4(C)[C@H]3C(=O)C[C@]12C [Alfadolone acetate],0.985,1.26,0.997,1.11,1.03 (inactive),1.04 (inactive),1.02 (inactive),1.22 (inactive),0.981 (inactive),1.03 (inactive),0.977 (inactive),1.01 (inactive)
C#C[C@]1(O)CC[C@H]2[C@@H]3CCC4=CC(=O)CC[C@]4(C)[C@H]3CC[C@@]21C [Ethisterone],0.939,1.07,1.01,0.986,1.05 (inactive),1.02 (inactive),1 (inactive),1.03 (inactive),1.04 (inactive),0.988 (inactive),0.997 (inactive),1.04 (inactive)
CN1[C@@H]2CC[C@H]1C[C@@H](OC(=O)[C@H](CO)c1ccccc1)C2 [(L) Hyoscyamine],,1.03,1.06,1.08,0.941 (inactive),,1.13 (inactive),0.992 (inactive),0.94 (inactive),0.923 (inactive),1.02 (inactive),1.11 (inactive)
C[CH2][Hg][S]c1ccccc1C(=O)[O-].[Na+] [Thimerosal],0.878,0.91,0.707,,0.531 (inactive),0.986 (inactive),0.487 (active),0.936 (inactive),0.953 (inactive),0.896 (inactive),1 (inactive),0.496 (inactive)
CCOC(=O)c1cncn1[C@H](C)c1ccccc1 [Etomidate],,1.22,0.988,0.931,0.992 (inactive),,1.06 (inactive),0.985 (inactive),1.07 (inactive),0.973 (inactive),1.07 (inactive),1.19 (inactive)
CCC(=O)O[C@H]1CC[C@H]2[C@@H]3CCC4=CC(=O)CC[C@]4(C)[C@H]3CC[C@]12C [Testosterone propionate],1.02,1.01,1.03,,1.02 (inactive),0.993 (inactive),1.08 (inactive),0.938 (inactive),1.02 (inactive),0.985 (inactive),1.07 (inactive),1.23 (inactive)
COC(=O)N(C(=O)N1CO[C@@]2(C(=O)OC)Cc3cc(Cl)ccc3C2=N1)c1ccc(OC(F)(F)F)cc1,1.15,0.998,0.992,0.903,0.975 (inactive),1.03 (inactive),1.03 (inactive),0.945 (inactive),0.915 (inactive),0.907 (inactive),1.03 (inactive),0.986 (inactive)
Oc1ccc(Cl)cc1Cc1cc(Cl)ccc1O [Dichlorophen],0.903,0.835,0.919,0.819,1.13 (inactive),0.732 (inactive),0.561 (active),1.21 (inactive),0.97 (inactive),1.66 (active),0.975 (inactive),0.635 (inactive)
